# Reference: PubChem BioAssay (NCATS)
# Values joined by “and” are separate entries in the source; they are usually repeats but may differ in a detail not shown here. Identical values can stand only once. Records with an inconclusive call do not appear. A call without a number means that no potency is given here. Active and inactive are the calls of the source. Unless noted, calls follow the shape of the dose curve; as a rule, active = well fitted curve in the direction sought with a large enough effect; inconclusive = small, poorly fitted or top-dose-only effect, or another doubt; inactive = no such curve, though single readings can be large; an effect the other way counts as inactive or inconclusive.
# Assays:
# [1] = qHTS Assay for Lipid Storage Modulators (AID 1519; calls by dose curve); conditions: Drosophila S3 cells, BODIPY lipid droplet/cell ratio, laser cytometry, cells loaded with oleic acid
# Summary of the method: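 Cells seeded at 5,000 per well were treated with compounds over a concentration series and loaded with oleic acid (400 uM, as added). Lipid droplet fluorescence (488 nm excitation, 500-530 nm channel) was read by laser-scanning cytometry and normalized to 20 uM Triacsin C.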
# [2] = target: DNA repair nuclease/redox regulator APEX1 (Homo sapiens) (UniProt P27695); assay: qHTS Validation Assay for Inhibitors of the Human Apurinic/apyrimidinic Endonuclease 1 (APE1) (AID 1705; also: potency is read from the fitted curve at half-maximal effect;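 as to activity change, negative = inhibition: TAMRA fluorescence gain over two minutes as APE1 cuts a quenched THF abasic duplex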)
# Sequence of DNA repair nuclease/redox regulator APEX1 (Homo sapiens) (P27695 whole entry, looked up): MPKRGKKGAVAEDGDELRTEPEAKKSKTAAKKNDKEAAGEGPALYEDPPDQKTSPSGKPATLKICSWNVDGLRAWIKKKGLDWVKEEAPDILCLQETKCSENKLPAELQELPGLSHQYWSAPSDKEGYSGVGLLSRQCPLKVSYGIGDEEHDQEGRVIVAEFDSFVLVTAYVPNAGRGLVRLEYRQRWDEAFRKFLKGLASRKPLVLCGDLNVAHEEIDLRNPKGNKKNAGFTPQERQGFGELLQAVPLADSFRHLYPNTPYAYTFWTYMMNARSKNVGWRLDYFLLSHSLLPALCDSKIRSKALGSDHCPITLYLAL
# Summary of the method: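 Human APE1 was preincubated with compound for 15 min at room temperature, then 50 nM (final) THF-abasic double-stranded DNA substrate bearing 5'-TAMRA and 3'-BHQ-2 was added. Incision-driven fluorescence rise (ex 525/em 598 nm) was read kinetically.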
# [3] = Counterscreen for APE1 Inhibitors: Fluorescent Dye Displacement Validation Assay (AID 1707)
# Summary of the method: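 Endpoint fluorescence read at 480 nm excitation / 540 nm emission; DNA-binding compounds lower signal by displacing 250 nM Thiazole Orange from 50 nM dsDNA containing a tetrahydrofuran abasic site, Tris-HCl pH7.5 buffer with NaCl and MgCl2.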
# [4] = target: Endonuclease 4 (Escherichia coli (strain K12)) (UniProt P0A6C1); assay: Counterscreen for APE1 Inhibitors: qHTS Validation Assay for Inhibitors of Endonuclease IV (AID 1708); also: potency is read from the fitted curve at half-maximal effect
# Summary of the method: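 Enzyme (2 nM) + compound, 15 min RT; add 50 nM TAMRA/BHQ-2 THF-site dsDNA; kinetic read ex525/em598, 3 reads/60 s; activity = read 3 − read 1. Buffer Tris pH 7.5, 50 mM NaCl, 2 mM MgCl2, DTT, Tween-20.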
# [5] = qHTS for differential inhibitors of proliferation of Plasmodium falciparum line 7G8 (AID 1815);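 also: parasite growth measured after three days of incubation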; also: potency is read from the fitted curve at half-maximal effect
# [6] = qHTS for differential inhibitors of proliferation of Plasmodium falciparum line GB4 (AID 1816); conditions: Potency: Plasmodium falciparum GB4 proliferation inhibition;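 also: parasite growth measured after 72 h incubation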; also: potency is read from the fitted curve at half-maximal effect
# [7] = qHTS for differential inhibitors of proliferation of Plasmodium falciparum line 3D7 (AID 1876);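 also: parasite growth measured after three days of culture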
# [8] = qHTS for differential inhibitors of proliferation of Plasmodium falciparum line D10 (AID 1877);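 also: parasites grown with compound for 72 h before DNA staining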
# [9] = qHTS for differential inhibitors of proliferation of Plasmodium falciparum line Dd2 (AID 1882); conditions: Potency: Plasmodium falciparum Dd2 proliferation inhibition; also: nearly all actives have a fitted effect of over 65% in size
# Summary of the method: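 SYBR Green DNA fluorescence (ex 485, em 535 nm) after overnight lysis quantifies parasite growth; compound exposure lasted 72 h at 37 C on infected red cells at 2.5% hematocrit, 0.3% parasitemia (final). Artemisinin 0.29 uM and vehicle wells define normalization.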
# [10] = qHTS for differential inhibitors of proliferation of Plasmodium falciparum line W2 (AID 1883); conditions: Potency: Plasmodium falciparum W2 proliferation inhibition;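 also: parasites grown with compound for 72 h before lysis and staining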; also: potency is read from the fitted curve at half-maximal effect
# [11] = qHTS for differential inhibitors of proliferation of Plasmodium falciparum line HB3 (AID 1886); conditions: Potency: Plasmodium falciparum HB3 proliferation inhibition;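 also: parasites grown with compound for 72 h before SYBR Green readout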; also: potency is read from the fitted curve at half-maximal effect
# [12] = target: Ferritin light chain (Equus caballus) (UniProt P02791); assay: qHTS Validation Assay for Identification of Novel General Anesthetics (AID 2323)
# Sequence of Ferritin light chain (Equus caballus) (P02791 2-175 limits assumed): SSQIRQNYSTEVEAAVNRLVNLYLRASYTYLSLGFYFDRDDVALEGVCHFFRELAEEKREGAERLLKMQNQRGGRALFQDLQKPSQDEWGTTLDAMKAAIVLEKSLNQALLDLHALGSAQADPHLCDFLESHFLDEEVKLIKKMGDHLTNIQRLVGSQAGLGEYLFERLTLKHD
# Summary of the method: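 Competitive displacement of profluorescent 1-aminoanthracene (1-AMA, 50% saturated solution in PBS) from 10 uM horse-spleen apoferritin. Compounds incubated 10 min at room temperature; fluorescence read at 380 nm excitation/535 nm emission, normalized to free 1-AMA and complex, fitted with four-parameter Hill equation.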
# [13] = target: RecQ-like DNA helicase BLM (Homo sapiens) (UniProt P54132); assay: qHTS Validation Assay for Inhibitors of Bloom's syndrome helicase (BLM) (AID 2364)
# Sequence of RecQ-like DNA helicase BLM (Homo sapiens) (P54132 whole entry, looked up): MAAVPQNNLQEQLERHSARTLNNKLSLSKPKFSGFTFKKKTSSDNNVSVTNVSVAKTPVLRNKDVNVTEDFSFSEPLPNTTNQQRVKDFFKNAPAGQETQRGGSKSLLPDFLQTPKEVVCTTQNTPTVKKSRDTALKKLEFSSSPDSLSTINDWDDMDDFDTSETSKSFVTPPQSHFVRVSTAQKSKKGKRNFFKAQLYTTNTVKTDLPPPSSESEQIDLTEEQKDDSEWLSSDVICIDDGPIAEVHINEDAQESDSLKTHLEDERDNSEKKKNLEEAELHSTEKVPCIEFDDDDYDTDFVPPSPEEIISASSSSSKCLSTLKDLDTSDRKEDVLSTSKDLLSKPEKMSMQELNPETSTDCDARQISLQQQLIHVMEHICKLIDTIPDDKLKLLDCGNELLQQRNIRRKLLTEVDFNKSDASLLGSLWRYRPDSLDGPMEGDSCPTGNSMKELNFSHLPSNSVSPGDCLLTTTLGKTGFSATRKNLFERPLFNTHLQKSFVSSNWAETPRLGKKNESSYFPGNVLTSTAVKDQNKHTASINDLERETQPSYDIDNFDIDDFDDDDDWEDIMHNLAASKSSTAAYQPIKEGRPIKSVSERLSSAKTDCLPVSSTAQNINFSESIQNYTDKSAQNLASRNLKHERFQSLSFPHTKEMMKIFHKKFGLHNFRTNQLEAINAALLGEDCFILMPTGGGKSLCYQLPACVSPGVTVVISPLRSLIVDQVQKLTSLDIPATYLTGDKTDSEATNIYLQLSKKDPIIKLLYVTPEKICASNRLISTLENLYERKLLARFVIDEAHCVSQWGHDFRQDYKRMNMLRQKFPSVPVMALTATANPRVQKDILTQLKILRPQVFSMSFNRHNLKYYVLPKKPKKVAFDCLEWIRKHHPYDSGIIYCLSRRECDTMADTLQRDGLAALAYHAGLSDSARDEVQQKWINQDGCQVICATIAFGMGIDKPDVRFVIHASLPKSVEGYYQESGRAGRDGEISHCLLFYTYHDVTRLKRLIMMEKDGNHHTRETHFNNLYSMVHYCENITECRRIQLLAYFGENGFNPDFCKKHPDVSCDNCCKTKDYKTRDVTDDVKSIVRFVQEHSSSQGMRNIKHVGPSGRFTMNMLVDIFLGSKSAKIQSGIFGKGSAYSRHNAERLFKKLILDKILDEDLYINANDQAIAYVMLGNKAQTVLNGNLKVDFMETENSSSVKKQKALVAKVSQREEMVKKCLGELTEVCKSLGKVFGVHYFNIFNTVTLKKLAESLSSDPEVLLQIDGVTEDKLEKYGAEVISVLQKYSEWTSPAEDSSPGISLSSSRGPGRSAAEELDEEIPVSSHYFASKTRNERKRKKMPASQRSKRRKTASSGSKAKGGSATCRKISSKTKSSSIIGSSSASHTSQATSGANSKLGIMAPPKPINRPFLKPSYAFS
# Summary of the method: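 BLM 50 nM in 25 mM Tris-HCl pH 8.0, 5 mM NaCl, 2 mM MgCl2, 1 mM DTT, 0.01% Tween-20, 2.5 ug/ml poly(dI-dC); 15 min cpd preinc, RT. Start: 200 nM forked DNA + 2 mM ATP (final). TAMRA read, 2 reads 2 h apart.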
# [14] = Cytometric Cell-Based qHTS for Inhibitors of the mTORC1 Signaling Pathway in MEF (Tsc2-/-, p53-/-) Cells (AID 2660);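 also: Tsc2 and p53 null MEFs carrying empty vector with compound for 24 h; percent of cells above a phospho-rpS6 to PI ratio cutoff in each well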
# Summary of the method: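 Cells are plated, treated with compound for 24 hrs at 37 degree Celsius, then fixed, blocked and immunostained for phospho-rpS6 Ser235/236. Propidium iodide counterstain follows. Per-well % positive cells is derived from the PI-normalized phospho-S6 signal.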
# [15] = High Content Imaging Cell-Based qHTS for Inhibitors of the mTORC1 Signaling Pathway in MEF (Tsc2-/-, p53-/-) Cells (AID 2666);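 also: percent of cells scored positive for phospho-rpS6 Ser235/236 immunostaining by imaging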
# Summary of the method: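 Inhibition of rpS6 phosphorylation is measured by immunofluorescence imaging in empty-vector Tsc2-/-, p53-/- mouse embryonic fibroblasts after 24 hrs compound exposure at 37 degree Celsius. Results are reported as % positive cells per well.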
# [16] = qHTS Assay for Modulators of Human Peripheral Myelin Protein 22 (PMP22) Expression/Activity (AID 1967; active = well fitted curve in the direction sought with a large enough effect in the signal ratio; the % refers to the signal ratio)
# Summary of the method: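 MSC80 mouse Schwann cells stably carrying Pmp22 promoter–green click beetle luciferase plus EF-alpha–red luciferase control were dosed for 24h at 37 °C. Dual-colour luminescence was filter-overlap corrected; %Activity came from green/red ratio versus untreated cells.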
# [17] = target: ATP-dependent DNA helicase Q1 (Homo sapiens) (UniProt P46063); assay: qHTS Validation Assay for Inhibitors of RecQ-Like Dna Helicase 1 (RECQ1) (AID 2353)
# Sequence of ATP-dependent DNA helicase Q1 (Homo sapiens) (P46063 whole entry, looked up): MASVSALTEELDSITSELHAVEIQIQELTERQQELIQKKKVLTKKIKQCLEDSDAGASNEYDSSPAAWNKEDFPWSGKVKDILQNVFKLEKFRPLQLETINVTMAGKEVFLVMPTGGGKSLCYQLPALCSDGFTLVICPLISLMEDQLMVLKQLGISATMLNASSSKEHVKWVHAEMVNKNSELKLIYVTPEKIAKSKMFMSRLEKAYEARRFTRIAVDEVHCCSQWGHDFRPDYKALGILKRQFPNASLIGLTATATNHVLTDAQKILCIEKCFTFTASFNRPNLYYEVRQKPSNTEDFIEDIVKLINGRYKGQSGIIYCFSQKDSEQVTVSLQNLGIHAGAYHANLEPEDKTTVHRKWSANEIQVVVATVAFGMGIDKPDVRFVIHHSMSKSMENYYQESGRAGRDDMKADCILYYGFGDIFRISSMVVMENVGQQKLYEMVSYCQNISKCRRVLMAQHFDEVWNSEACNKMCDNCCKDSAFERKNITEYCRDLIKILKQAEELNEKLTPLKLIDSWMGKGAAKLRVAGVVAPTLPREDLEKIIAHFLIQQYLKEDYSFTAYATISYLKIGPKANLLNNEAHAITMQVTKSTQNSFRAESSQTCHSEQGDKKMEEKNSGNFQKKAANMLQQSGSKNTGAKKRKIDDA
# Summary of the method: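 RECQ1T1 50 nM; forked duplex (20 bp + 30-nt ss tails) 200 nM, ATP 2 mM final; pH 8.0, 2 mM MgCl2, 2.5 ug/ml poly(dI-dC); 15 min compound preincubation; discontinuous kinetic read over 2 h at RT.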
# [18] = measured here: cell count channel max response
# [19] = measured here: lipid channel max response
compound,measurement,setting,value
O=C(Nc1cccc(C(=O)Nc2ccc(S(=O)(=O)O)c3cc(S(=O)(=O)O)cc(S(=O)(=O)O)c23)c1)Nc1cccc(C(=O)Nc2ccc(S(=O)(=O)O)c3cc(S(=O)(=O)O)cc(S(=O)(=O)O)c23)c1,"activity change, negative = inhibition",[1]; at 57.5 µM (top of the series),2.61% (inactive)
same,max response,[1]; [18],-8.67%
same,max response,[1]; [19],-6.27%
same,Potency,[2],10 µM (active)
same,Potency,[3],inactive
same,Potency,[4],8.91 µM (active)
same,Potency,[5],inactive
same,Potency,[6],inactive
same,Potency,[7],inactive
same,Potency,[8],inactive
same,Potency,[9],inactive
same,Potency,[10],inactive
same,Potency,[11],inactive
same,Potency,[12],inactive
same,Potency,[13],inactive
same,outcome,[14],inactive
same,Potency,[15],inactive
CCCCCCCCCCCCCCCCCCNC(=O)OCC(COP(=O)([O-])OCC[n+]1ccsc1)OC (configuration not stated),"activity change, negative = inhibition",[1]; at 57.5 µM (top of the series),0.643% (inactive)
same,max response,[1]; [18],-16.2%
same,max response,[1]; [19],-15%
same,Potency,[2],inactive
same,Potency,[3],inactive
same,Potency,[4],inactive
same,Potency,[6],11.2 µM (active)
same,Potency,[8],inactive
same,Potency,[9],inactive
same,Potency,[11],11.2 µM (active)
same,outcome,[16],inactive
same,Potency,[17],inactive
CCCCCCCCCCCCCCCC(=O)OC(CC(=O)O)C[N+](C)(C)C (configuration not stated),"activity change, negative = inhibition",[1]; at 57.5 µM (top of the series),-1.01% (inactive)
same,max response,[1]; [18],29%
same,max response,[1]; [19],25.7%
same,Potency,[2],inactive
same,Potency,[3],inactive
same,Potency,[5],inactive
same,Potency,[6],inactive
same,Potency,[8],inactive
same,Potency,[9],inactive
same,Potency,[11],inactive
same,outcome,[16],inactive
same,Potency,[17],inactive
same,outcome,[14],inactive
same,Potency,[15],inactive
Nc1ccc(O)c(C(=O)O)c1,"activity change, negative = inhibition",[1]; at 25.7 µM (top of the series),1.25% (inactive)
same,max response,[1]; [18],-4.23%
same,max response,[1]; [19],-4.44%
COc1cc(OC)c(/C=C2/C(=O)Nc3ccccc32)c(OC)c1,"activity change, negative = inhibition",[1]; at 57.5 µM (top of the series),-1.27% (inactive)
same,max response,[1]; [18],30.4%
same,max response,[1]; [19],28.6%
same,Potency,[2],inactive
same,Potency,[3],inactive
same,Potency,[8],inactive
same,Potency,[9],inactive
same,Potency,[17],inactive
same,outcome,[14],inactive
same,Potency,[15],inactive
O=S(=O)(c1cccc2c(I)cccc12)N1CCCNCC1,"activity change, negative = inhibition",[1]; at 57.5 µM (top of the series),1.19% (inactive)
same,max response,[1]; [18],-8.25%
same,max response,[1]; [19],-5.07%
same,Potency,[2],inactive
same,Potency,[3],inactive
same,Potency,[4],inactive
same,Potency,[5],inactive
same,Potency,[7],inactive
same,Potency,[8],inactive
same,Potency,[10],7.08 µM (active)
same,Potency,[11],inactive
same,Potency,[12],inactive
same,Potency,[17],inactive
same,Potency,[13],inactive
same,outcome,[14],inactive
same,Potency,[15],inactive
O=C1NC(O)=NC1(c1ccccc1)c1ccccc1,"activity change, negative = inhibition",[1]; at 57.5 µM (top of the series),1.6% (inactive)
same,max response,[1]; [18],-13.9%
same,max response,[1]; [19],-13.3%
same,Potency,[2],inactive
same,Potency,[3],inactive
same,Potency,[4],inactive
same,Potency,[5],inactive
same,Potency,[6],inactive
same,Potency,[7],inactive
same,Potency,[8],inactive
same,Potency,[9],inactive
same,Potency,[10],inactive
same,Potency,[11],inactive
same,Potency,[12],inactive
same,Potency,[17],inactive
same,outcome,[14],inactive
same,Potency,[15],inactive
O=C(c1cc(O)c(O)c([N+](=O)[O-])c1)c1ccccc1F,"activity change, negative = inhibition",[1]; at 57.5 µM (top of the series),-2.67% (inactive)
same,max response,[1]; [18],-12%
same,max response,[1]; [19],-15.8%
same,Potency,[2],inactive
same,Potency,[3],inactive
same,Potency,[4],inactive
same,Potency,[7],inactive
same,Potency,[8],inactive
same,Potency,[9],inactive
same,Potency,[11],inactive
same,Potency,[17],inactive
same,outcome,[14],inactive
same,Potency,[15],inactive
S=c1[nH]c2ccccc2s1,"activity change, negative = inhibition",[1]; at 57.5 µM (top of the series),12% (inactive)
same,max response,[1]; [18],14.4%
same,max response,[1]; [19],29.5%
O=C(O)Cc1ccc(-c2ccccc2)cc1,"activity change, negative = inhibition",[1]; at 25.7 µM (top of the series),1.48% (inactive)
same,max response,[1]; [18],-7.71%
same,max response,[1]; [19],-5.4%
NCCCS(=O)(=O)O,"activity change, negative = inhibition",[1]; at 57.5 µM (top of the series),4.47% (inactive)
same,max response,[1]; [18],17.3%
same,max response,[1]; [19],22.8%
same,Potency,[2],inactive
same,Potency,[3],inactive
same,Potency,[4],inactive
same,Potency,[10],11.2 µM (active)
same,Potency,[12],inactive
same,Potency,[17],inactive
same,Potency,[13],inactive
same,outcome,[14],inactive
N=C(N)N,"activity change, negative = inhibition",[1]; at 57.5 µM (top of the series),4.02% (inactive)
same,max response,[1]; [18],15.8%
same,max response,[1]; [19],23.8%
O=c1[nH]c2ccccc2n1CCCN1CCN(C(c2ccccc2)c2ccccc2)CC1,"activity change, negative = inhibition",[1]; at 57.5 µM (top of the series),0.533% (inactive)
same,max response,[1]; [18],44.5%
same,max response,[1]; [19],44%
same,Potency,[2],inactive
same,Potency,[3],inactive
same,Potency,[4],inactive
same,Potency,[5],7.08 µM (active)
same,Potency,[6],12.6 µM (active)
same,Potency,[10],4.47 µM (active)
same,Potency,[11],14.1 µM (active)
same,Potency,[17],inactive
N[C@H](CCCP(=O)(O)O)C(=O)O,"activity change, negative = inhibition",[1]; at 57.5 µM (top of the series),2.93% (inactive) and -1.99% (inactive)
same,max response,[1]; [18],-9.86% and -13.3%
same,max response,[1]; [19],-5.72% and -16.1%
O=C(OCc1ccccc1)c1ccccc1,"activity change, negative = inhibition",[1]; at 57.5 µM (top of the series),9.34% (inactive)
same,max response,[1]; [18],-2.84%
same,max response,[1]; [19],6.88%
Nc1ccc(C(=O)O)c(O)c1,"activity change, negative = inhibition",[1]; at 57.5 µM (top of the series),-7.1% (inactive)
same,max response,[1]; [18],19.5%
same,max response,[1]; [19],14%
CC(C(=O)O)c1ccc(C(=O)c2cccs2)cc1 (configuration not stated),"activity change, negative = inhibition",[1]; at 57.5 µM (top of the series),15.6% (inactive)
same,max response,[1]; [18],8.76%
same,max response,[1]; [19],31%
CCCCCCOc1ccccc1C(N)=O,"activity change, negative = inhibition",[1]; at 57.5 µM (top of the series),12.4% (inactive)
same,max response,[1]; [18],7.6%
same,max response,[1]; [19],24%
CCCSc1ccc2nc(NC(=O)OC)[nH]c2c1,"activity change, negative = inhibition",[1]; at 25.7 µM (top of the series),-1.88% (inactive)
same,"activity change, negative = inhibition",[1]; at 57.5 µM (top of the series),9.19% (inactive)
same,max response,[1]; [18],-8.08% and -12.8%
same,max response,[1]; [19],-10.3% and -11.2%
